From PubChem BioAssay (NCI)
Several values for one entry are separate records, joined by “and”; a condition that tells them apart may be missing. Equal entries are not always repeated. This is part of a sample that, as a whole, favours compounds with a hit. Of some 83,000 tested, about 20% had one in any assay.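 Each cell line was grown in a 96-well plate and treated with one concentration of compound for 48 hours. Values below 10 were considered active.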 Unmarked numbers belong to inactive results. Activity calls are given as the source filed them.

These compounds were tested on SK-OV-3 ovarian (assay: NCI-60 one-dose screen, 48 h (100 = growth as untreated, 0 = no growth, -100 = all killed)). Settings: 10 µM.
Protocol: Growth inhibition of the SK-OV-3 human tumor cell line is measured as a screen for anti-cancer activity. Cells are grown in 96 well plates and exposed to the test compound for 48 hours. Compounds are tested at a single concentration, which is 10^-5 M for most compounds. The reported endpoint is percent growth (GI% or GIPRCNT), where numbers from 0 - 100% represent growth inhibition, and numbers from -100% - 0 represent cell death. For example, a value of 40 represents 60% growth inhibition. A value of 0 means no net growth occurred over the course of the experiment. A value of -40 indicates 40% of cells at the beginning of the experiment died by the end of the experiment. A value of -100 means all cells are dead at the end of the experiment.
NCI-60 Human Tumor Cell Lines Screen was performed using the standard one-dose NCI protocol, which is described in more detail at https://dtp.cancer.gov/discovery_development/nci-60/default.htm.
Compounds with GIPRCNT values below 10 were considered active. Activity score was based on GIPRCNT using the following formula: […]
Score is 0 for GIPRCNT values of 100 or above, 50 for GIPRCNT values of 0, and 100 for GIPRCNT values of -100.

| Compound | growth |
| --- | --- |
| O=C(O)CCCc1ccc(N(CCCl)CCCl)cc1 | 101% and 108% |

Same assay, conditions: 10 µM unless noted

| Compound | growth |
| --- | --- |
| O=P(O)(Nc1ccccc1)Nc1ccccc1 | 110% |
| O=[N+]([O-])c1cc(Br)c(O)c(Br)c1 | 103% |
| CC[C@H](C)[C@H](NC(=O)[C@H]1CCCCN1C)C(=O)N(C)[C@H](C[C@@H](OC(C)=O)c1nc(C(=O)NC23C4C5C2C2C3C4C52C(=O)OC)cs1)C(C)C (stereo not given in full) | 34.4% |
| Cc1c(C)c(N)c(C)c(C)c1N | 91.3% |
| O=[N+]([O-])c1ccc(CI)cc1 | 116% |
| O=c1c2ccccc2nc(-c2ccccc2Cl)n1-c1nnc(C(F)(F)F)s1 | 25.7% |
| CC1=C([Te]c2ccccc2)C(=O)c2ccccc2C1=O | -37.8% (active) |
| O=C(CBr)OCCOC(=O)CBr | 133% |
| O=C(O)c1cc([N+](=O)[O-])cc([N+](=O)[O-])c1 | 94.9% |
| CC(C)CCC1C(=O)NC(=O)NC1=O | 88.2% |
| CCOC(=O)c1cncn1C(C)c1ccccc1 (stereo not given) | 103% |
| C[C@]12CC[C@H]3[C@@H](CC=C4c5nc(N)sc5CC[C@@]43C)[C@@H]1CC[C@@H]2O | 103% |
| O=c1[nH]c(=O)n(Cl)c(=O)n1Cl | 111% and 109% |
| C[C@]12CC[C@H](O)C[C@@H]1CC[C@@H]1[C@@H]2CC[C@]2(C)OC(=O)CC[C@@H]12 | 85% |
| O=CC1(c2ccccc2)CCN(Cc2ccccc2)CC1 | 114% |
| Cc1cc(Br)c([N+](=O)[O-])cc1[N+](=O)[O-] | 104% |
| S=P(SP(=S)(c1ccccc1)c1ccccc1)(c1ccccc1)c1ccccc1 | 106% |
| Cc1ccc(N2CCN(CCC#N)CC2)cc1 | 93.4% |
| O=C(O)c1ccccc1N(CCO)CCCl | 108% |

| Compound | growth |
| --- | --- |
| C[C@]12CCc3sc(Nc4ccc(OC(F)(F)F)cc4)nc3C1=CC[C@@H]1[C@@H]2CC[C@]2(C)C(=O)CC[C@@H]12 | 69.9% |
| CC[C@H](C)[C@H](NC(=O)[C@H]1CCCCN1C)C(=O)N(C)[C@H](CCc1nc(C(=O)N[C@@H](Cc2ccccc2)C[C@H](C)C(=O)O)cs1)C(C)C | 12.3% |
| COc1ccn(C)c(=O)c1C#N | 91.9% |
| Cc1ccccc1-n1c(/C=C\c2ccccn2)nc2ccccc2c1=O | 86.6% |
| CC1=C2[C@H]3OC(=O)[C@@H](C)[C@@H]3CC[C@@]2(C)C=CC1=O | 122% |
| [N-]=[N+]=CC(=O)CCC(=O)C=[N+]=[N-] | 109% |
| CC12CCC3C4CCC(=O)C=C4CCC3C1CC1CC(=O)OC12 (stereo not given) | 101% |
| CCN(CC)CCn1c(=O)n(C)c2ccccc21 | 106% |
| COc1ccc(N)cc1OC | 113% |
| CN(C)c1ccc(C=C2C(=O)NC(=O)NC2=O)cc1 | 109% |
| Cn1cc(-c2csc(-c3cn(CCCCN4CCOCC4)c4ccc(F)cc34)n2)c2cccnc21 | 84% |
| CC1=CC(=O)CCC12CCOC2=O (stereo not given) | 101% |
| N#CC(NC(=O)CCl)=C(Cl)Cl | 88.5% |
| Oc1cc(Cl)ccc1Oc1ccc(Cl)cc1Cl | 89.2% |
| CC(=O)Nc1nc2c(s1)C1=CC[C@H]3[C@@H]4CC[C@H](OC(C)=O)[C@@]4(C)CC[C@@H]3[C@@]1(C)CC2 | 68.4% |
| Cc1cc(N)ccc1N | 99.9% |
| Cc1cc(NC(=O)NCCCOc2ccc(N3C(N)=NC(N)=NC3(C)C)cc2Cl)ccc1S(=O)(=O)F | 65.3% |
| CCCCS(=O)(=O)Cl | 110% |
| CNC(=O)O/N=C(\SC)C(=O)N(C)C | 102% |

Same assay, conditions: 75 µM

| Compound | growth [%] |
| --- | --- |
| O=C(O)CCCc1ccc(N(CCCl)CCCl)cc1 | 59.8 |
